Experimental data as given in PubChem BioAssay (NCATS).
Records with an inconclusive call do not appear. A call without a number means that no potency is given here. Calls of active or inactive are those of the source. The call rests on the fitted dose curve; in most records, active means well fitted inhibition curve with a large enough effect; inconclusive means small, poorly fitted or top-dose-only effect; inactive means flat fitted curve, though single readings scatter.

The molecules below were run against Glutathione peroxidase 1 (Homo sapiens) (UniProt P07203) (assay: Primary qHTS Assay for Inhibitors of Recombinant Selenoprotein Glutathione Peroxidase 1 (GPX1) (AID 1845191; further: nearly all actives have a fitted effect of over 65% in size)). Details: recombinant GPX1, GR-coupled NADPH fluorescence, 15 min; series mostly up to 48.8 µM.
How it was run: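 GPX1 10 nM, GR 100 nM, GSH 1 mM, NADPH 0.5 mM, CHP 0.5 mM (final). 30-min cpd preincubation, RT. Ex340/Em450 read t=0, t=15 min.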
Potency means the concentration at half of the fitted maximal effect.

Glutathione peroxidase 1 (Homo sapiens), sequence (P07203 whole entry, looked up): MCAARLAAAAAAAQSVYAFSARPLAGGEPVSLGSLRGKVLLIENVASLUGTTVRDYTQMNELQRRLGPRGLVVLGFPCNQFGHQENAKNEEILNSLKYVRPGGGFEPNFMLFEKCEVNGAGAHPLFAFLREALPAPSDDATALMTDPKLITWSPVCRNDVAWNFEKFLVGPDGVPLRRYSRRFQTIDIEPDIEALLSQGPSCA

Q: Which Potency does the source give for Oc1c(Br)cc(Br)cc1CNC1CCC(O)CC1 (stereo not given) here?
A: inactive

Q: Which Potency does the source give for Cc1ccc2occ(-c3cc(-c4ccc(F)cc4)nc4c3COc3ccc(F)cc3-4)c(=O)c2c1 here?
A: inactive

Q: With NCc1ccc(Oc2ccccc2)cc1 as the molecule, how does the Potency read?
A: inactive

Q: CC(=O)CCC1C(=O)N(c2ccccc2)N(c2ccccc2)C1=O was tested. Which Potency did it give?
A: inactive

Q: Cc1ccc(C(=O)/C=C/c2ccccc2)s1 was tested. Which Potency did it give?
A: inactive

Q: Which Potency does the source give for O=S1(=O)CCN(CN2CCS(=O)(=O)NC2)CN1 here?
A: inactive

Q: How did the Potency turn out when O=c1cc(N2CCOCC2)oc2c1ccc1ccccc12 was run?
A: inactive

Q: Which Potency does the source give for OC[C@H]1O[C@@H](c2ccc(F)c(Cc3cc4ccccc4s3)c2)[C@H](O)[C@@H](O)[C@@H]1O here?
A: inactive

Q: How did the Potency turn out when C/C(=N\N=C(N)N)c1ccc(NC(=O)Nc2ccc(/C(C)=N/N=C(N)N)cc2)cc1 was run?
A: inactive

Q: Which Potency does the source give for NNCCc1ccc(NC(=O)CCCc2ccccc2)cc1 here?
A: inactive

Q: How did the Potency turn out when CCN1CCN(C2(C(=O)NCCc3ccccc3)Cc3ccccc3C2)CC1 was run?
A: inactive

Q: Clc1cccc(N2CCN(c3nc4ccccc4c4nc(-c5cccnc5)nn34)CC2)c1 was tested. Which Potency did it give?
A: inactive

Q: Which Potency does the source give for CC1CCc2c(sc3nc(-c4cc5ccccc5oc4=O)nc(Cl)c23)C1 (stereo not given) here?
A: inactive

Q: With N#Cc1ncccn1 as the molecule, how does the Potency read?
A: inactive

Q: For O=C(O)c1ccnc2cc(C(OCCCN3CCCCC3)c3ccccc3Cl)[nH]c12 (stereo not given), which Potency is on record?
A: inactive

Q: For Fc1ccc(N2CCN(c3nc4ccccc4c4nc(-c5cccnc5)nn34)CC2)cc1, which Potency is on record?
A: inactive

Q: How did the Potency turn out when C=C(NC(=O)C(=C)NC(=O)c1csc(C2=N[C@H]3c4csc(n4)[C@H]4NC(=O)c5csc(n5)[C@H]([C@@](C)(O)[C@@H](C)O)NC(=O)[C@H]5CSC(=N5)C(=CC)NC(=O)[C@H]([C@@H](C)O)NC(=O)c5csc(n5)[C@]3(CC2)NC(=O)[C@H](C)NC(=O)C(=C)NC(=O)[C@H](C)NC(=O)[C@H](C(C)CC)N[C@@H]2C=Cc3c([C@H](C)O)cc(nc3[C@H]2O)C(=O)O[C@@H]4C)n1)C(N)=O (stereo not given in full) was run?
A: inactive

Q: O=S(=O)(Nc1cccc(-c2ccc(N3CCOCC3)nn2)c1)c1cc(C(F)(F)F)ccc1Cl was tested. Which Potency did it give?
A: inactive

Q: Which Potency does the source give for O=C(O)CCN(O)C(=O)CCCCCCCCC1CC1 here?
A: inactive

Q: How did the Potency turn out when Cn1cc(C2=C(c3cn(CCCN)c4ccccc34)C(=O)NC2=O)c2ccccc21 was run?
A: inactive

Q: With CN[C@@H]1[C@H](O[C@H]2[C@H](O[C@@H]3[C@@H](O)[C@H](O)[C@@H](N=C(N)N)[C@H](O)[C@H]3NC(=N)N)O[C@@H](C)[C@]2(O)CO)O[C@@H](CO)[C@H](O)[C@H]1O as the molecule, how does the Potency read?
A: inactive

Q: With N#Cc1ccc(-c2csc(NN=C3CCCC3)n2)cc1 as the molecule, how does the Potency read?
A: inactive

Q: Which Potency does the source give for CC1CCc2c(cc(Br)c(F)c2Br)N1C=O (stereo not given) here?
A: inactive

Q: For O=C(O)C1CCc2cc(C3CCCCC3)c(Cl)cc21 (stereo not given), which Potency is on record?
A: inactive

Q: With Nc1c(C(=O)Nc2ccc(F)cc2)sc2nc(-c3cccs3)cc(C(F)(F)F)c12 as the molecule, how does the Potency read?
A: 14.3 µM (active)

Q: For CCC(=O)O[C@]1(C(=O)COC(C)=O)CC[C@H]2[C@@H]3C[C@H](C)C4=CC(=O)C=C[C@]4(C)[C@H]3[C@@H](O)C[C@@]21C, which Potency is on record?
A: inactive

Q: COc1ccc(C(=O)Nc2ccc3oc(-c4ccc(F)cc4Cl)nc3c2)cc1 was tested. Which Potency did it give?
A: inactive

Q: Which Potency does the source give for CC(C)(C)c1ccc(S(=O)(=O)Nc2ccc(-n3ccnc3)cc2)cc1 here?
A: inactive

Q: How did the Potency turn out when C[C@@H]1[C@H](C)CC[C@]2(C(=O)O[C@@H]3O[C@@H](CO[C@@H]4O[C@@H](CO)[C@@H](O[C@@H]5O[C@@H](C)[C@@H](O)[C@@H](O)[C@H]5O)[C@@H](O)[C@H]4O)[C@@H](O)[C@@H](O)[C@H]3O)CC[C@]3(C)C(=CC[C@H]4[C@@]5(C)C[C@@H](O)[C@@H](O)[C@](C)(CO)[C@@H]5CC[C@@]43C)[C@H]12 was run?
A: inactive

Q: With C=CS(=O)(=O)N1CCCN(c2cc(NCCC(=O)O)nc(-c3ccccn3)n2)CC1 as the molecule, how does the Potency read?
A: inactive

Q: With C=C(C)CNc1ccc(C(C)C(=O)O)cc1 (stereo not given) as the molecule, how does the Potency read?
A: inactive

Q: For COC(=O)CCSC/C=C(\C)CCn1cc(CCc2ccc(-c3ccccc3)cc2)nn1, which Potency is on record?
A: inactive

Q: For Cc1cc(Nc2cccc(C(F)(F)F)c2)nc2ccc(NC(=O)c3ccc(=O)[nH]c3)cc12, which Potency is on record?
A: inactive

Q: CN1C(=O)[C@]23C[C@H]4C(C)(C)[C@]5(CNc6c5ccc5c6OC=CC(C)(C)O5)C[C@@]41CN2CC[C@@]3(C)O was tested. Which Potency did it give?
A: inactive

Q: Which Potency does the source give for Cc1c(C(=O)Nc2cccc(-c3nc4ccccc4s3)c2)oc2ccc(F)cc12 here?
A: inactive

Q: For CC(C)Oc1ccc(-c2c[nH]cc2CN(C)CCN)cc1, which Potency is on record?
A: inactive

Q: For C/C=C(/C)C(=O)O[C@@H]1c2cc(OC)c(OC)c(OC)c2-c2c(cc3c(c2OC)OCO3)C[C@H](C)[C@]1(C)O, which Potency is on record?
A: inactive

Q: How did the Potency turn out when C=C1/C(=C/C=C2\CCC[C@]3(C)[C@@H]([C@H](C)CCCC(C)(C)O)CC[C@@H]23)C[C@@H](O)[C@@H](OCCCO)[C@@H]1O was run?
A: inactive

Q: Which Potency does the source give for Cc1ccc2nc(NC(=O)CSc3nc4c(c(=O)n3C)SC(C)C4)sc2c1 (stereo not given) here?
A: inactive

Q: O=[N+]([O-])c1ccc(Nc2nc(N3CCOCC3)nc(N3CCOCC3)n2)cc1 was tested. Which Potency did it give?
A: inactive
